# Values without a mark were called inactive.
# Assays:
# Assay in all cases: log2 ratio of Biotin-Ahx-Ub-VS probe labelling (fragment/DMSO); higher = less target engagement (more negative = stronger competition), active = hit call of the paper (q ≤ 0.05, log2 ratio ≤ -1)
# Conditions in all cases: compound concentration: 200 uM; treatment time: 3 h
# OTUD6B = biological target: T1, OTUD6B (UniProt Q8N6M0)
# T1 sequence (whole entry): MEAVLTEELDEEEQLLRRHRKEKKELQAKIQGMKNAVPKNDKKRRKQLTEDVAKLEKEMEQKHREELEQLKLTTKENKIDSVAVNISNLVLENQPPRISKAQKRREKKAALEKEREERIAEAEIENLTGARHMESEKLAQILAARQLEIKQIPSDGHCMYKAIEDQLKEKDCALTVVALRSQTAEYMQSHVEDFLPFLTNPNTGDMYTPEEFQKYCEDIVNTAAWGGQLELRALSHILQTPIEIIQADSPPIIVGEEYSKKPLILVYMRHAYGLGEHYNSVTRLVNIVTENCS
# Method in brief: (§1)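 Global-median-normalised Spectronaut label-free quantities were compared by unpaired t-test, and values are average log2 ratios of fragment over vehicle. Only proteins with ≥2 unique peptides were used. HEK293T lysate (495 µg per sample) was treated in triplicate with fragment at 200 µM or vehicle for 3 h and then with Biotin-Ahx-Ub-VS at 0.5 µM final for 1 h. Labelled DUBs were then NeutrAvidin-enriched, digested with LysC and trypsin, and run by diaPASEF LC-MS/MS.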
# OTUD7B = biological target: T2, OTUD7B (UniProt Q6GQQ9)
# T2 sequence (whole entry): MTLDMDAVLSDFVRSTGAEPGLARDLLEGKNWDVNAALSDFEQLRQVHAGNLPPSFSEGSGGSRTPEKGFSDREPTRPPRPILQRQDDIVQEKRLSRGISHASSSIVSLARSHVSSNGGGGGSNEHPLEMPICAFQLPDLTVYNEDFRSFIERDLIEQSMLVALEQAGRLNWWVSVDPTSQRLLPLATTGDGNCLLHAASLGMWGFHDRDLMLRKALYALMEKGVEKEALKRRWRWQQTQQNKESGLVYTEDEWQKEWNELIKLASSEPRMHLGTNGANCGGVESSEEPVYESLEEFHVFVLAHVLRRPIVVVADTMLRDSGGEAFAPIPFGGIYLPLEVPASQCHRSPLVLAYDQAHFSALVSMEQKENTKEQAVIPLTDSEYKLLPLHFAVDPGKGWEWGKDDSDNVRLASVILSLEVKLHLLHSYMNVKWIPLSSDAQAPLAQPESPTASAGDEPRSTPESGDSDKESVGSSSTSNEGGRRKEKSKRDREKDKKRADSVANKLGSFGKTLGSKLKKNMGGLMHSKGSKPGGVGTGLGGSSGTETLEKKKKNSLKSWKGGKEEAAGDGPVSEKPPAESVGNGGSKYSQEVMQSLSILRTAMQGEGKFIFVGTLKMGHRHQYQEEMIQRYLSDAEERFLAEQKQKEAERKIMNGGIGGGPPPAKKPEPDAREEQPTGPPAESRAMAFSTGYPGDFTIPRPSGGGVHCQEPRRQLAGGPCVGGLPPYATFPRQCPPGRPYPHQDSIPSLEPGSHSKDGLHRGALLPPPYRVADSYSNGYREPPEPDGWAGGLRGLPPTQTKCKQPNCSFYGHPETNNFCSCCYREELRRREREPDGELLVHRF
# Method in brief: as §1
# PRPF8 = PRPF8 (UniProt Q6P2Q9)
# Method in brief: as §1
# PSMD7 = biological target: T3, PSMD7 (UniProt P51665)
# T3 sequence (whole entry): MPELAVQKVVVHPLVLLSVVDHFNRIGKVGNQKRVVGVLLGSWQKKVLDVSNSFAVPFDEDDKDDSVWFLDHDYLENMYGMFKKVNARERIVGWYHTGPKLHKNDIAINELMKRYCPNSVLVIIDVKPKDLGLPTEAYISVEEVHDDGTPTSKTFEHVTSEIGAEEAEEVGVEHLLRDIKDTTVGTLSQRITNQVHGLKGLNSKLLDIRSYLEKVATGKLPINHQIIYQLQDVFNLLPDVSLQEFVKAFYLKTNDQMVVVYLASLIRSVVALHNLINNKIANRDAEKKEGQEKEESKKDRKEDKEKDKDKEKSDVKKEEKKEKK
# Method in brief: as §1
# UCHL1 = UCHL1 (UniProt P09936)
# Method in brief: as §1
# UCHL3 = biological target: T4, UCHL3 (UniProt P15374)
# T4 sequence (whole entry): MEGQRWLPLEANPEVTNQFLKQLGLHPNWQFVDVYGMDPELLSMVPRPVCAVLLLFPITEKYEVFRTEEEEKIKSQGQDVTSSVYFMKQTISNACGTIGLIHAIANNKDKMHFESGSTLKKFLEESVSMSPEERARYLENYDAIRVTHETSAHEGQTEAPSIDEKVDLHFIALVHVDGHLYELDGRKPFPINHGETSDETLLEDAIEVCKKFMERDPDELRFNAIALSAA
# Method in brief: as §1
# UCHL5 = biological target: T5, UCHL5 (UniProt Q9Y5K5)
# T5 sequence (whole entry): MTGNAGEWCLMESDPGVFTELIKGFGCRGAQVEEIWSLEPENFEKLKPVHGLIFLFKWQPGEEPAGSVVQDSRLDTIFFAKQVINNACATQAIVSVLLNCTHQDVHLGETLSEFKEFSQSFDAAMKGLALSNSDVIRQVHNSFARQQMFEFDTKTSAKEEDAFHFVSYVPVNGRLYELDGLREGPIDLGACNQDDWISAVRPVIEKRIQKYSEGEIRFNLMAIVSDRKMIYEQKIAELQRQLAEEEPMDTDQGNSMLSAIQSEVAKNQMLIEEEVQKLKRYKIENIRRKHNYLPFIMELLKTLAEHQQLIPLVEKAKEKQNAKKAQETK
# Method in brief: as §1
# USP10 = USP10 (UniProt Q14694)
# Method in brief: as §1
# USP15 = biological target: T6, USP15 (UniProt Q9Y4E8)
# T6 sequence (whole entry): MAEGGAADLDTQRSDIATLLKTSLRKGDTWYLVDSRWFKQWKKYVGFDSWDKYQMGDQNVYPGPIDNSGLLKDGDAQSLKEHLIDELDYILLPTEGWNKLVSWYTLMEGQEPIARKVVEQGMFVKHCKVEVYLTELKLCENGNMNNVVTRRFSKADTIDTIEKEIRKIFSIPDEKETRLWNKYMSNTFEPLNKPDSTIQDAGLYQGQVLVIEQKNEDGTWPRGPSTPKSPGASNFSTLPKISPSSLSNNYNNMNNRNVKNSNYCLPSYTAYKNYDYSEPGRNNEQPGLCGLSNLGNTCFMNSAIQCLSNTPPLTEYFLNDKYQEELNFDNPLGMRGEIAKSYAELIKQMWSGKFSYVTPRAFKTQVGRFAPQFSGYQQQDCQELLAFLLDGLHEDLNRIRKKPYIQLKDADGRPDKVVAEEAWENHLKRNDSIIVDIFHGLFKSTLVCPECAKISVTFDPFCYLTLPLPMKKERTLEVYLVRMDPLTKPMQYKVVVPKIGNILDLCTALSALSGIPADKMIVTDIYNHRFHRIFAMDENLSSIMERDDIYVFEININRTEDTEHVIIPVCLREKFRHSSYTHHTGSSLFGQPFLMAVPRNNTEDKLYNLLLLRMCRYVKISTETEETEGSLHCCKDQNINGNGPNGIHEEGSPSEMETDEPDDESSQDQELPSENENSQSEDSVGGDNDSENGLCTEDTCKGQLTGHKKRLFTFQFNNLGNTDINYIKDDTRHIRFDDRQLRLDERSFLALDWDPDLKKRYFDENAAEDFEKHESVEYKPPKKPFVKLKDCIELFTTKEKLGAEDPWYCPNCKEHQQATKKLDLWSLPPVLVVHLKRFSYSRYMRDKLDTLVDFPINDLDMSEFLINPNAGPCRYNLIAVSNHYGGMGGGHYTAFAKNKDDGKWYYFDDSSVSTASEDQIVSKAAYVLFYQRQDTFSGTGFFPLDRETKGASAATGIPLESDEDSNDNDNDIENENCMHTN
# Method in brief: as §1
# Chain of UCHL1 (P09936 whole entry, looked up): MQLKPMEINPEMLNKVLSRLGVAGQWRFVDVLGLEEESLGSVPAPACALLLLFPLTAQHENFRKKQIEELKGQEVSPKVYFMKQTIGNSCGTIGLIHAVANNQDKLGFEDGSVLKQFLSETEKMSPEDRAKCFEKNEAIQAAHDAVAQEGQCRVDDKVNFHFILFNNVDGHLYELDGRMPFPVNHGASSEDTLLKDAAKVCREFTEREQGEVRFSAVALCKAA
# Chain of USP10 (Q14694 whole entry): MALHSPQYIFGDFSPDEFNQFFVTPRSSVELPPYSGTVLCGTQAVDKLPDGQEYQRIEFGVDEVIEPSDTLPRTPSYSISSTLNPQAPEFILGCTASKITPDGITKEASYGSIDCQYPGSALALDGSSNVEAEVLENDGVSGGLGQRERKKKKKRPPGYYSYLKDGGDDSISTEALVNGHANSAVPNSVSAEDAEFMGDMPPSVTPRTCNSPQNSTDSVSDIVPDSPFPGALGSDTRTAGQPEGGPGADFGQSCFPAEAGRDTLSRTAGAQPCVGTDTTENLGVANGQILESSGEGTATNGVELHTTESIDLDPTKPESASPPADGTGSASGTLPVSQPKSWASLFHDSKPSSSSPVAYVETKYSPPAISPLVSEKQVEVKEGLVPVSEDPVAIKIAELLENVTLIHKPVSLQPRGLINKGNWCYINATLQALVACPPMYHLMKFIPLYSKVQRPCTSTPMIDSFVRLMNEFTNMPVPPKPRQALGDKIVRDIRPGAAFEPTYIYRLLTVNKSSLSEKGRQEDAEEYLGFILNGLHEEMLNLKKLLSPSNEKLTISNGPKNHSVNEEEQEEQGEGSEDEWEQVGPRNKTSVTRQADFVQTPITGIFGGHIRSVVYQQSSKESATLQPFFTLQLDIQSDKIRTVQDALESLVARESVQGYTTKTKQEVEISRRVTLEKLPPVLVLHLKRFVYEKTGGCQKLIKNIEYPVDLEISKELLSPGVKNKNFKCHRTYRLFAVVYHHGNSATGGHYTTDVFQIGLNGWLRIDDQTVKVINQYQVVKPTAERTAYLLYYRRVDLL
smiles,measurement,setting,value
CC(=O)C1CCCCN1C(=O)CCl (centres undefined),log2 ratio of Biotin-Ahx-Ub-VS probe labelling,OTUD6B,0.00453
same,log2 ratio of Biotin-Ahx-Ub-VS probe labelling,OTUD7B,-0.279
same,log2 ratio of Biotin-Ahx-Ub-VS probe labelling,PRPF8,0.0549
same,log2 ratio of Biotin-Ahx-Ub-VS probe labelling,PSMD7,0.203
same,log2 ratio of Biotin-Ahx-Ub-VS probe labelling,UCHL1,-1.44 (active)
same,log2 ratio of Biotin-Ahx-Ub-VS probe labelling,UCHL3,0.181
same,log2 ratio of Biotin-Ahx-Ub-VS probe labelling,UCHL5,-0.0871
same,log2 ratio of Biotin-Ahx-Ub-VS probe labelling,USP10,-0.0595
same,log2 ratio of Biotin-Ahx-Ub-VS probe labelling,USP15,-0.162
